Assay outcomes: PubChem BioAssay, National Center for Advancing Translational Sciences (NCATS)
HT1080NT lethal – kills 2HG-producing HT-1080-NT fibrosarcoma cells | 360,000 compounds, 1.6% hits | AID 686970 | Potency, µM (doses to about 46.1 µM), inactives show at the highest dose activity, negative = less viability, actives largely listed as cytotoxic | HT-1080-NT fibrosarcoma viability, CellTiter-Glo ATP luminescence, 48 h;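 further: NT is the 2HG producing partner of a matched IDH1 knockdown line; 0% = DMSO-treated cells and -100% = media-only wells without cells; nearly all actives have a fitted effect of over 55% in size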
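Fibrosarcoma NT cells, 750 per well in 5% FBS RPMI, were exposed to compound for 48 hours. Viability: CellTiter-Glo luminescence.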
HT1080 IDH1KD tx – HT-1080 IDH1 knockdown cell toxicity (counter line) | 360,000 compounds, 2% hits | Potency, µM (series often up to 46.1 µM), for inactives: at the highest dose activity, negative = toxicity, most hits filed as cytotoxic | HT-1080 IDH1 knockdown viability, ATP luminescence, 48 h;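 further: 0% = DMSO wells and -100% = cell-free medium wells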
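CellTiter-Glo luminescence after 48 h compound exposure at 37 degrees C of IDH1-knockdown HT-1080 cells in 5% FBS RPMI. %Activity scaled between DMSO wells and cell-free media wells, with curves fitted and assigned curve classes.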
DT40 TDP1 no CPT – qHTS for Inhibitors of human tyrosyl-DNA phosphodiesterase 1 (TDP1): qHTS in cells in absence of CPT; AID 686978, 2013; 420,000 compounds, 15% hits; Potency, µM (top dose mostly 46.2 µM), inactives show at the highest dose activity change, negative = growth inhibition, most hits filed as inhibitors; DT40 Tdp1-/- hTDP1 cells, no CPT, ATP luminescence, 48 h; further: nearly all actives have a fitted effect of over 55% in size
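Luminescent ATP content (CellTiter-Glo) served as the growth readout. Knockout chicken DT40 cells expressing human TDP1 were exposed to compounds without camptothecin for a minimum 48 hr at 37 °C.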
KB-3-1 cytotox – KB-3-1 parental cell cytotoxicity | Potency, µM (titrated, usually from 46.1 µM), actives largely listed as cytotoxic | 400,000 compounds, 1.4% hits | KB-3-1 viability, CellTiter-Glo ATP luminescence, 72 h; further: nearly all actives have a fitted effect of over 60% in size
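Using CellTiter-Glo luminescence, growth of non-resistant KB-3-1 adenocarcinoma cells is assessed 72 h after pin-tool compound addition at 37 °C. Normalized responses across the concentration series yield fitted curves.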
KB-V1 MDR tox – kills drug-selected multidrug resistant KB-V1 cells | KB-V1 MDR cells viability, CellTiter-Glo, 72 h | Potency, µM (top dose mostly 46.1 µM), most hits filed as cytotoxic | 400,000 compounds, 3.4% hits | AID 1347076; further: nearly all actives have a fitted effect of over 60% in size
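In this primary screen, KB-V1 cells overexpressing P-gp are incubated with library compounds (lowest to highest concentration) for 72 h at 37 degrees C before a luminescent ATP viability read.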
DT40 TDP1 CPT – growth inhibition of DT40 Tdp1-/-;hTDP1 cells with camptothecin (screen for TDP1 inhibitors); 420,000 compounds, 12% hits; Potency, µM (doses to about 46.2 µM), for the others: at the highest dose activity change, negative = growth inhibition, most hits filed as inhibitors; chicken DT40 Tdp1-/-;hTDP1 cells + 20 nM CPT, ATP luminescence, 48 h; further: nearly all actives have a fitted effect of over 55% in size
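Chicken DT40 Tdp1-/- cells stably complemented with human TDP1 were seeded at 400 cells/well in medium containing 20 nM camptothecin, exposed to pin-transferred compounds, and grown at 37 °C for at least 48 hr. Viability was read as ATP luminescence.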
Numbers without * were called inactive; i = inactive; u = inconclusive; x = no result shown; [ ] = dose if it differs, or a comment. In the library only some 19% were active in any assay of this set; here they are far more common. The call rests on the fitted dose curve; in most records, active means well fitted curve in the direction sought with a large enough effect; inconclusive means small, poorly fitted or top-dose-only effect, or another doubt; inactive means no such curve, though single readings can be large; an effect the other way counts as inactive or inconclusive. Unless noted, on the % scale 0 is the no-effect control and ±100 the full control effect; potency means the concentration at half of the fitted maximal effect.

SMILES	HT1080NT lethal	HT1080 IDH1KD tx	DT40 TDP1 no CPT	KB-3-1 cytotox	KB-V1 MDR tox	DT40 TDP1 CPT
COc1ccccc1NS(=O)(=O)c1cccc(NC(=O)c2cc3ccccc3oc2=O)c1	-2.6%	0.0%	18.4µM*	i	i	u
COc1ccc2c(c1)CCc1sc(NC(=O)c3ccc(Cl)cc3)nc1-2	x	x	20.6µM*	x	x	18.4µM*
CC(C)C(=O)NNc1ccccc1	u	-8.3%	-2.9%	i	i	3.3%
COc1ccc(CCNC(=O)c2cnn3ccccc23)c(OC)c1OC	23.8%	12.4%	23.1µM*	i	i	u
COc1ccc(CN(C)C(=O)C(Cc2ccccc2)NC(=O)c2ccccc2)c(OC)c1 (stereo unspecified)	-5.3%	-0.8%	20.6µM*	i	i	u
CCOc1ccc2[nH]c(=O)c(CN(Cc3ccc(C)cc3)C(=O)N3CCCC3)cc2c1	6.0%	7.2%	20.6µM*	i	u	u
COc1ccc(OCc2cc(C(=O)NCC3CCCCO3)no2)c(Cl)c1 (stereo unspecified)	12.7%	6.6%	-3.7%	i	i	u
CC(=O)c1ccc(C(=O)N2CCc3c(cnc(C)c3CNC(=O)c3ccc4c(c3)OCO4)C2)s1	x	x	-28.8%	x	x	1.3%[9.04 µM]
COC(=O)[C@@H]1CCCN1C(=O)c1c(OC)cc(=O)n2c1CCN(Cc1ccc3c(c1)OCCO3)CC2	x	x	-1.4%	x	x	-5.5%
COc1cccc(OC)c1OCCOc1ccccc1OC(C)C	15.6%	17.4%	u	i	i	u
O=C(c1ccc(COc2ccccc2Br)o1)N1CCCCCC1	3.4%	-21.4%	u	i	i	20.6µM*
CC(c1ccccc1)N1CC(C(=O)Nc2ccc(F)cc2)CC1=O (stereo unspecified)	-2.5%[9.24 µM]	-1.9%	3.9%	i	i	1.0%
C[C@@H]1COC(=O)[C@@H](Cc2ccc(F)cc2)C/C=C\C[C@H](CC(=O)N(CCO)Cc2ccccc2)C(=O)N1	-0.8%	-2.0%	u	i	i	u
CS(=O)(=O)N(CC(=O)Nc1ccc(Br)cc1F)C1CCCCC1	-4.0%	-4.0%	9.2µM*	i	i	u
COCCNC(=O)c1c(NC(=O)Cc2coc3cc(C)ccc23)sc2c1CCCC2	x	x	u	i	i	23.1µM*
CCC(C(=O)OCC(=O)Nc1ccc(SC(F)F)cc1)c1ccccc1 (stereo unspecified)	22.1%	16.0%	0.1%	i	u	-22.3%
COc1ccc(C(=O)N2CCN(C(=O)c3ccco3)CC2)cc1	5.4%	6.6%	-0.3%	i	i	0.8%
Cc1cccc(N(CC(=O)NCCSCc2ccccc2)S(=O)(=O)c2ccccc2)c1C	x	x	u	i	i	23.1µM*
Cc1cc(C)nc(NC(=O)c2ccc([N+](=O)[O-])o2)n1	-2.7%	-19.7%	13µM*	i	i	u
COc1ccc(C)cc1Nc1n[n+](-c2ccccc2)c(-c2ccc(NC(C)=O)cc2)s1	2.1%	-5.0%	-26.9%	i	i	u
CCN(CC)C(=O)C1=C(C)N(Cc2ccc(C(C)(C)C)cc2)C(=O)C(CC(=O)NCCN2CCOCC2)C1 (stereo unspecified)	-2.7%	-9.4%	-26.4%	i	i	-24.6%
Oc1ccc(C=NCCc2ccccc2)cc1	3.5%	1.2%	15.6%	i	i	-13.1%
CN(C(=O)c1ccc(NC(=O)Cc2cccc(NC(=O)C3CCCN(C(=O)C4CCC4)C3)c2)cc1)C1CCCC1 (stereo unspecified)	-10.3%	3.3%	u	i	i	0.184µM*
Cc1cc(CN2CCN(c3cccc(C)c3C)CC2)cs1	x	x	14.6µM*	x	x	23.1µM*
O=C(O)CC/C(=N\NC(=O)CNC(=O)c1ccc(F)cc1)c1ccccc1	8.9%	10.0%	5.2%	i	i	2.5%
CC(=O)N1CCc2cc(S(=O)(=O)NCc3ccc(C)cc3)ccc21	0.1%	-17.2%	7.31µM*	u	i	u
CCOc1ccc(-c2ccc(NS(=O)(=O)c3ccc([N+](=O)[O-])cc3)cc2)nn1	-17.4%	-1.2%	0.5%	i	i	u
O=C(CC(=O)c1ccccc1)Nc1ccccc1	1.5%	13.2%	-12.9%	i	i	14.8%
Cc1onc(-c2ccccc2)c1C(=O)NC1CCC(C)CC1 (stereo unspecified)	0.2%	-0.6%	u	u	i	13µM*
CCc1nnc(NC(=O)c2cccc(C(=O)Nc3nnc(CC)s3)n2)s1	-0.9%	-12.9%	0.0206µM*	u	u	0.146µM*
